# D1 agonist = Allosteric Agonists of the Human D1 Dopamine Receptor: qHTS. HEK293 T-REx D1 cells, calcium flux, agonist mode. activation, % at 2 µM. actives 1% (n = 360,000). D(1A) dopamine receptor (Homo sapiens), P21728; in the data active means activation above about 30%; further: 0% is about no effect
#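 Tetracycline-induced HEK293 TREx D1 cells, force-coupled to calcium signalling, were dye-loaded with a no-wash calcium kit. Compound was pin-added after a 10 s baseline. Fluorescence was read kinetically at 1 cycle/s for 180 s, with calcium rises flagged as agonism.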
# DRD3 antagonist = qHTS of D3 Dopamine Receptor Antagonist: qHTS | actives 2.5% (n = 360,000) | max response, negative = inhibition, % | AID 652054, 2013 | D3R cells, DiscoveRx beta-arrestin luminescence, antagonist mode; hits give low values | D(3) dopamine receptor (Homo sapiens), P35462; in the data active means max response below about -50%; inconclusive means no clear call, values can overlap the other calls; further: on the % scale 0 is the no-effect control and ±100 the full control effect
# Target sequence (P35462 whole entry, looked up): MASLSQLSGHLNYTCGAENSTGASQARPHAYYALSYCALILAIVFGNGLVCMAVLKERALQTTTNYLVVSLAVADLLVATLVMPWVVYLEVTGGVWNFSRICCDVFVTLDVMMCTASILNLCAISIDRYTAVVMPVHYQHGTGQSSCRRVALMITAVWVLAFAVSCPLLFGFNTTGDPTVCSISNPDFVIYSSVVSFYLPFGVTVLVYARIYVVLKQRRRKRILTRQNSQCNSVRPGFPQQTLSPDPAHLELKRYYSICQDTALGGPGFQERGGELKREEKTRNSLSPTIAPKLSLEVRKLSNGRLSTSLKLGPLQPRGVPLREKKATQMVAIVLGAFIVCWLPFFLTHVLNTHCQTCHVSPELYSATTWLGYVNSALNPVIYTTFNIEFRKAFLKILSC
#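 Cells plated overnight at 1500 cells/well, then exposed to library compounds with dopamine controls for 90 minutes at 37 degrees C. DiscoveRx reagent added for 30–60 minutes at room temperature; luminescence read, quantitative HTS format.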
# D3 ag = qHTS of D3 Dopamine Receptor Agonist: qHTS | D3R DiscoveRx beta-arrestin cells, luminescence, 90 min | max activation, % | actives 0.58% (n = 410,000); in the data active means max activation above about 30%; further: 0% is about no effect
#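 Agonist-mode cell screen: cells plated at 1500/well and incubated overnight at 37 °C, then exposed to library compounds for 90 min at 37 °C. Detection reagent was added for 30–60 min at room temperature, and luminescence was read.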
# D1 potentiator = Potentiators of Human D1 Dopamine Receptor: qHTS | HEK293 TREx D1 cells, calcium flux, dopamine EC20 potentiation | potentiation, % at 10 µM | D(1A) dopamine receptor (Homo sapiens), P21728 | actives 0.036% (n = 360,000) | AID 504651, 2011; in the data active means potentiation above about 30%; further: 0% is about no effect
# D1 antagonist = Antagonist of Human D 1 Dopamine Receptor: qHTS | D(1A) dopamine receptor (Homo sapiens), P21728 | HEK293 TREx D1 cells, calcium flux, dopamine EC80; hits give low values | activity change, negative = inhibition, % at 10 µM | actives 3.2% (n = 360,000) | AID 504652, 2011; in the data active means activity change below about -30%; further: on the % scale 0 is the no-effect control and ±100 the full control effect
#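 Using tetracycline-induced force-coupled D1 Hek293 cells and a calcium dye, signals were followed for 180 s after compound, then for 180 s after EC80 dopamine, to detect inhibitors.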
# Active calls of the source: *; ? = inconclusive; / = not tested or not shown; ! = not confirmed by another sample. This is a sample that favours compounds with a hit; in the whole collection about 6.1% have one here.
SMILES,D1 agonist,DRD3 antagonist,D3 ag,D1 potentiator,D1 antagonist
Cc1ccc(NC(=O)CC(NC(=O)c2ccccc2Cl)c2ccccc2)nc1 (stereo unspecified),6.7,5.3,-1.2,/,-30.1*
O=c1oc(-c2cccs2)nc2c1cnn2-c1ccccc1,2.2,-56.2*,0.0,-1.1,15.3
Cn1cnc(S(=O)(=O)N2CCC(C(=O)N3CCN(c4ccc(Cl)cc4)CC3)CC2)c1,-0.4,/,9.4,0.9,7.9
COc1ccc(C(=O)NCCN2CCOCC2)cc1S(=O)(=O)Nc1ccc(C)cc1,5.6,-8.2,-16.4,9.6,-35.9*
COc1cccc(N2CCN(C(=O)c3cc4cc5cc(C)ccc5nc4s3)CC2)c1,1.0,/,-3.8,-1.9,-16.0
CSc1cccc(NC(=S)N2CCCN(Cc3cccc(Cl)c3)C2)c1,6.6,?,-15.0,4.0,8.7
Cc1cccc(-c2nc(SCC(=O)NCC3CCCO3)c3c(=O)n(C)c(=O)n(C)c3n2)c1 (stereo unspecified),1.4,/,12.6,-0.1,-15.3
COc1ccc(Cl)cc1Nc1cc(C)nc2nc(-c3ccccc3C)nn12,1.8,/,7.3,-1.4,-0.1
Cc1ccc2oc(C(=O)Nc3ccc(S(=O)(=O)Nc4nccc(C)n4)cc3)cc(=O)c2c1,-1.0,/,-10.1,-0.2,-19.1
Cc1cc(C(=O)NN=C2CC(=O)CC(C)(C)C2)c(C)o1,/,17.2,-0.3,/,/
O=C(/C=C/c1cn(CC(O)CN2CCCCCC2)c2ccccc12)c1cccs1 (stereo unspecified),77.2*,5.3,-26.1,-8.1,-21.4
Cc1c(C(=O)NC(=S)Nc2cccnc2)cccc1[N+](=O)[O-],2.0,-64.6*,-13.8,-11.0,4.1
COc1ccc(C(=O)CC(=O)C(=O)Nc2ccc(C)cc2Cl)cc1,4.8,-64.0*,7.9,-1.1,8.8
Cc1cc(NC(=O)CS(=O)(=O)c2cn(Cc3ccc(F)cc3)c3ccccc23)no1,5.5,19.9,0.1,-2.9,-39.1*
C/C(=N\Nc1ccccc1[N+](=O)[O-])c1ccc(N2CCOCC2)cc1,2.0,-4.7,-4.3,9.0,-9.0
C[N+](C)(CCOc1ccccc1)Cc1ccccc1,/,0.9,3.1,/,/
CC(C)(C)CC(C)(C)NC(=S)NC1CCN(Cc2ccccc2)CC1,18.1,?,-13.3,-8.2,6.6
Cc1cccc(N2CCN(C(=O)C3CCN(S(=O)(=O)c4cn(C)cn4)CC3)CC2)c1C,-0.4,/,0.5,-0.8,8.2
Brc1ccc2c(c1)CN1CCCC1=N2,2.1,-50.2*,-7.4,-2.5,-14.3
C=CCC(=O)OCC(=O)Nc1ccc(Oc2ccccc2)cc1,2.6,/,/,-9.0,-35.2*
CCn1c(COc2cccc(C)c2)nc2ccccc21,6.7,-6.3,8.2,-5.8,-31.8*!
COc1cccc(CNC(=O)CCCn2nc(C)c3c(C)n(-c4ccc(C)cc4)nc3c2=O)c1OC,2.8,8.2,1.7,-1.0,-53.5*!
Cc1ccc(CCNc2ncnc3onc(C)c23)cc1,22.4,/,6.4,-8.5,-36.2*
NNc1nccc(Nc2ccccc2C(=O)O)n1,1.3,-11.3,-2.5,-5.0,-5.1
Cn1cc([C@@H]2C[C@H]3CN(Cc4cccc(Cl)c4)C(=O)[C@]34CCCN24)c(-c2ccccc2)n1,17.2,-6.9,-6.9,-4.2,-30.9*
SMILES,D1 agonist,DRD3 antagonist,D3 ag,D1 potentiator,D1 antagonist
Cc1ccc(CS(=O)(=O)c2ccccc2-c2nnc(-c3ccc(Cl)cc3)o2)cc1,15.2,24.6,5.1,-6.1,-38.8*
C/C(=N\NC(=O)c1ccccc1Cl)c1ccccn1,3.4,?,-11.1,1.6,3.2
Cc1csc2nc(COC(=O)CNC(=O)c3ccccc3Cl)cc(=O)n12,-0.7,/,-7.7,-0.5,3.3
CCN(c1cccc(C)c1)S(=O)(=O)c1nnc(NC(=O)c2ccccc2Cl)s1,10.2,/,-16.3,9.3,1.4
CC(C)CCNC(=O)c1cnc2sc(N3CCCCC3)nn2c1=O,2.6,/,3.7,3.4,-10.6
COCCn1c(N)c(C#N)c2nc3ccccc3nc21,-2.2,15.9,26.3,-1.3,-14.1
CC(C)(C)NC(=O)CSc1nc(-c2ccc(F)cc2)cs1,2.1,-21.7,5.5,0.1,2.9
CCOc1ccc(C2=C(C(=O)CC)Sc3nncn3N2C(=O)CC)cc1,2.1,/,-0.3,1.1,/
COc1cccc(C2=CC(c3cc(OC)ccc3OC)n3nnnc3N2)c1 (stereo unspecified),1.7,?,-6.2,-3.8,-42.2*
OC(CNCC1COc2ccccc2O1)COc1ccc(Cl)cc1 (stereo unspecified),19.2,-80.3*,1.6,-2.2,3.3
CC(C)(C)c1ccc(S(=O)(=O)c2cnc(SCC(=O)Nc3ccc4c(c3)OCCO4)[nH]c2=O)cc1,0.4,/,0.9,0.1,-14.2
CC1(c2nnc(-c3ccncc3)o2)CC(c2ccc(Cl)cc2)=NO1 (stereo unspecified),/,17.1,5.1,/,/
O=C(COC(=O)c1c2c(nc3ccccc13)/C(=C/c1ccco1)CC2)NC1CCCC1,1.5,10.5,8.1,-7.9,-49.0*
O=C(NNc1c([N+](=O)[O-])cc(C(F)(F)F)cc1[N+](=O)[O-])c1ccco1,21.0,-21.5,-2.5,4.6,-35.9*
O=C(NCC(c1ccco1)N1CCc2ccccc2C1)C(=O)Nc1ccccc1 (stereo unspecified),3.0,-90.0*,-33.8,3.0,-23.0
Cc1ccccc1C(=O)OCn1nnc2ccccc2c1=O,1.0,13.2,0.2,-2.2,-12.2
COc1ccc(S(=O)(=O)Nc2cccc3cccnc23)cc1,17.8,/,/,-4.7,10.7
CCCSc1ncc(Cl)c(C(=O)N2CCN(c3ccc(OC)cc3)CC2)n1,-0.9,/,-6.7,-2.6,3.4
Fc1ccc(-n2nnnc2-c2cnc(-c3cccs3)nc2C(F)(F)F)cc1,6.7,0.0,44.5*,2.2,-1.4
COc1ccc(Cl)cc1NC(=O)Cn1cc2c(n1)CCC(C)C2 (stereo unspecified),5.0,/,-14.6,1.3,20.9
CCc1ccc(CNC(=O)CN2C(=O)c3cccnc3Oc3ccc(C)cc32)cc1,-0.9,/,11.3,-1.5,15.8

# Bioassay records: PubChem BioAssay, National Center for Advancing Translational Sciences (NCATS)
